Test results reported in the supplement of paper PMC6555819.

How the values were obtained:
Assay in all cases: PBM binding z-score (relative to random genomic background probes); higher = stronger binding; sequences stand for … in GC…GCGATTGACAGCGTAGAATGAAGG
[1] = tested on: PPARg:RXRa DBDmut IVT, anti-RXR (DBD mutation: RXRa K156A/R161A, NR concentration 270 nM, RXRa partner concentration 90 nM)
Outline: (§1)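 Custom Agilent 4×180K protein-binding microarrays carried double-stranded probes. Their 34-nt variable regions held direct-repeat seeds, single-nucleotide variants, half-site ablations and random human genomic background sequences. Arrays were incubated 1 h with ligand-free nuclear receptor dimers in PBS pH 7.4, 2% milk, 0.02% Triton X-100, 1 mM DTT, 0.2 mg/mL BSA and 0.4 mg/ml salmon testes DNA. Antibodies against each partner (one per run) detected binding, and scanned fluorescence was regression-normalized. Binding z-scores use random background probes as reference.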

[2] = tested on: PPARg:RXRa IVT, anti-PPARg (NR concentration 270 nM, RXRa partner concentration 90 nM)
Outline: as §1

[3] = tested on: PPARg DBDmut:RXRa IVT, anti-PPARg (DBD mutation: PPARg1 K132A/R137A, NR concentration 270 nM, RXRa partner concentration 90 nM)
Outline: as §1

[4] = tested on: PPARg DBDmut IVT, anti-PPARg (DBD mutation: PPARg1 K132A/R137A, NR concentration 270 nM)
Outline: as §1

[5] = tested on: PPARg homodimer (NR concentration 180 nM)
Outline: as §1

[6] = tested on: PXR:RXRa (NR concentration 270 nM, RXRa partner concentration 90 nM)
Outline: as §1

[7] = tested on: PXR homodimer (NR concentration 270 nM)
Outline: as §1

[8] = tested on: RARa:RXR (NR concentration 270 nM, RXRa partner concentration 90 nM)
Outline: as §1

[9] = tested on: RARa homodimer (NR concentration 270 nM)
Outline: as §1

[10] = tested on: RARb:RXRa (NR concentration 270 nM, RXRa partner concentration 90 nM)
Outline: as §1

[11] = tested on: RARb homodimer (NR concentration 270 nM)
Outline: as §1

[12] = tested on: RARg:RXRa (NR concentration 270 nM, RXRa partner concentration 90 nM)
Outline: as §1

[13] = tested on: RARg homodimer (NR concentration 270 nM)
Outline: as §1

[14] = tested on: RXRa DBDmut IVT, anti-RXR (DBD mutation: RXRa K156A/R161A, NR concentration 90 nM)
Outline: as §1

[15] = tested on: RXRa homodimer (NR concentration 180 nM)
Outline: as §1

[16] = tested on: THRa:RXRa (NR concentration 90 nM, RXRa partner concentration 90 nM)
Outline: as §1

[17] = tested on: THRa homodimer (NR concentration 90 nM)
Outline: as §1

[18] = tested on: VDR homodimer (NR concentration 270 nM)
Outline: as §1

Work on TCTAGTTAGTCACGGAGGTCACACACGACGGGTA yielded a PBM binding z-score [1] of 1.76, a PBM binding z-score [2] of 2.1 and a PBM binding z-score [3] of 1.18. The PBM binding z-score [4] was 0.869, the PBM binding z-score [5] was 2.2 and the PBM binding z-score [6] was 4.09. For the same sequence, the PBM binding z-score [7] was 1.01, the PBM binding z-score [8] was 4.71 and the PBM binding z-score [9] was 1.62. The PBM binding z-score [10] was 3.26, the PBM binding z-score [11] was 3.95 and the PBM binding z-score [12] was 3.7. The PBM binding z-score [13] was 3.44, the PBM binding z-score [14] was 1.24 and the PBM binding z-score [15] was 4.28. For the same sequence, the PBM binding z-score [16] was 3.56, the PBM binding z-score [17] was 2.59 and the PBM binding z-score [18] was 1.97.

For ATACCAGGGTGATCGTGAGGTCGTTGATACTAAC, the PBM binding z-score [1] was 0.0988, the PBM binding z-score [2] was 1.34 and the PBM binding z-score [3] was 0.464. It also gave a PBM binding z-score [4] of 0.118, a PBM binding z-score [5] of 1.12 and a PBM binding z-score [6] of 3.24. It also gave a PBM binding z-score [7] of 1.47, a PBM binding z-score [8] of 2.44 and a PBM binding z-score [9] of 0.625. The PBM binding z-score [10] was 1.23, the PBM binding z-score [11] was 1.83 and the PBM binding z-score [12] was 2.26. It also gave a PBM binding z-score [13] of 0.727, a PBM binding z-score [14] of 0.415 and a PBM binding z-score [15] of 1.78. For the same sequence, the PBM binding z-score [16] was 3.38, the PBM binding z-score [17] was 2.62 and the PBM binding z-score [18] was 2.64.

In the case of CAAACTAGGTCAAGTTCAAAGTCGGTTTGTGCCA, the PBM binding z-score [1] is reported as 8.65, the PBM binding z-score [2] is reported as 8.81 and the PBM binding z-score [3] is reported as 3.54. The PBM binding z-score [4] was 4.23, the PBM binding z-score [5] was 3.54 and the PBM binding z-score [6] was 5.1. The PBM binding z-score [7] was 6.98, the PBM binding z-score [8] was 3.97 and the PBM binding z-score [9] was 1.55. It also gave a PBM binding z-score [10] of 4.88, a PBM binding z-score [11] of 4.52 and a PBM binding z-score [12] of 5.17. It also gave a PBM binding z-score [13] of 5.92, a PBM binding z-score [14] of 3.84 and a PBM binding z-score [15] of 4.23. It also gave a PBM binding z-score [16] of 3.52, a PBM binding z-score [17] of 2.16 and a PBM binding z-score [18] of 6.29.

Work on TCAGACAGGTGAAGGTAACTGAGGTACGCAGTCG yielded a PBM binding z-score [1] of 2.45, a PBM binding z-score [2] of 1.54 and a PBM binding z-score [3] of 0.121. For the same sequence, the PBM binding z-score [4] was -0.373, the PBM binding z-score [5] was 0.384 and the PBM binding z-score [6] was 0.388. It also gave a PBM binding z-score [7] of -0.0672, a PBM binding z-score [8] of 0.874 and a PBM binding z-score [9] of 0.545. It also gave a PBM binding z-score [10] of 1.04, a PBM binding z-score [11] of 0.685 and a PBM binding z-score [12] of 0.664. For the same sequence, the PBM binding z-score [13] was 0.586, the PBM binding z-score [14] was 1.05 and the PBM binding z-score [15] was 1.18. For the same sequence, the PBM binding z-score [16] was 1.31, the PBM binding z-score [17] was 0.494 and the PBM binding z-score [18] was -0.194.

Work on ACAGACATGTGATGAAGGTAACTCAGGCTATCAT yielded a PBM binding z-score [1] of -0.334, a PBM binding z-score [2] of 0.139 and a PBM binding z-score [3] of 0.595. For the same sequence, the PBM binding z-score [4] was 0.868, the PBM binding z-score [5] was -0.0569 and the PBM binding z-score [6] was -0.448. It also gave a PBM binding z-score [7] of -0.319, a PBM binding z-score [8] of -0.161 and a PBM binding z-score [9] of -0.142. It also gave a PBM binding z-score [10] of -0.338, a PBM binding z-score [11] of -0.417 and a PBM binding z-score [12] of 0.0722. The PBM binding z-score [13] was 0.176, the PBM binding z-score [14] was 0.00385 and the PBM binding z-score [15] was 0.168. For the same sequence, the PBM binding z-score [16] was 0.492, the PBM binding z-score [17] was -0.106 and the PBM binding z-score [18] was -0.35.

In the case of GCATATAGGTAATACAAGGTGAACGTCCGATTGT, the PBM binding z-score [1] is reported as 4.57, the PBM binding z-score [2] is reported as 3.63 and the PBM binding z-score [3] is reported as 0.578. The PBM binding z-score [4] was 0.846, the PBM binding z-score [5] was 0.673 and the PBM binding z-score [6] was 0.252. For the same sequence, the PBM binding z-score [7] was 0.124, the PBM binding z-score [8] was 1.37 and the PBM binding z-score [9] was 0.675. For the same sequence, the PBM binding z-score [10] was 0.51, the PBM binding z-score [11] was 0.986 and the PBM binding z-score [12] was 0.615. It also gave a PBM binding z-score [13] of 0.716, a PBM binding z-score [14] of 0.418 and a PBM binding z-score [15] of 0.745. It also gave a PBM binding z-score [16] of 4.18, a PBM binding z-score [17] of 1.38 and a PBM binding z-score [18] of 0.386.

AATACAGCGTCATCGTAGGCCAGAGTACGCACAG showed a PBM binding z-score [1] of -0.562, a PBM binding z-score [2] of 0.0727 and a PBM binding z-score [3] of 0.418. It also gave a PBM binding z-score [4] of -0.309, a PBM binding z-score [5] of -0.333 and a PBM binding z-score [6] of -0.367. The PBM binding z-score [7] was -0.167, the PBM binding z-score [8] was -0.0509 and the PBM binding z-score [9] was -0.571. For the same sequence, the PBM binding z-score [10] was -0.182, the PBM binding z-score [11] was -0.094 and the PBM binding z-score [12] was -0.121. For the same sequence, the PBM binding z-score [13] was 0.174, the PBM binding z-score [14] was -0.495 and the PBM binding z-score [15] was -0.0638. For the same sequence, the PBM binding z-score [16] was 0.55, the PBM binding z-score [17] was -0.659 and the PBM binding z-score [18] was -0.00282.
